# The panel holds about 79,000 compounds, 15% with a hit somewhere; the sample as a whole holds those more often. Calls of active or inactive are those of the source. Cut-off read from the data, not from the text of the source: active = growth inhibition above about 70%; inactive = the rest.
# Test: NCI Yeast Anticancer Drug Screen. Data for the sgs1 strain (AID 173);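 note: 0% = growth of vehicle-only control cultures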
# Details: S. cerevisiae sgs1 mutant, at 100.0 µM, hits give high values
# Procedure, shortened: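 Relative growth inhibition, referenced to vehicle, was determined in a yeast strain with a defined alteration affecting DNA damage repair or cell cycle control after compound exposure.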
row,SMILES,growth inhibition
1,Cc1cccc2c(C(O)CBr)cc(-c3ccc(Cl)cc3)nc12 (stereo not given),90% (active)
2,CC1=C(SCCO)C(=O)c2ccccc2C1=O,35% (inactive)
3,CC(/C=C/c1ccc2c(c1)OCO2)[N+](=O)[O-] (stereo not given),99% (active)
4,COC(=O)C1=C(C)NC(C)=C(C(=O)OCCCN2CCC(c3ccccc3)(c3ccccc3)CC2)C1c1cccc([N+](=O)[O-])c1 (stereo not given),91% (active)
5,O=[N+]([O-])c1cc2no[n+]([O-])c2cc1N1CCCCC1,98% (active)
6,COC(=O)c1ccc(NCC2=CC(=O)C=CC2=O)cc1O,91% (active)
7,CCCCCCCCNC(=O)C1=C(C)NC(C)=C(C(=O)NCCCCCCCC)C1,14% (inactive)
8,S=C(Nc1ccc(Cl)c(Cl)c1)SCc1ccc2c(c1)OCO2,96% (active)
9,O=S(=O)(CCCl)c1ccccc1Cl,99% (active)
10,Nc1ccccc1CC(O)C(=O)O (stereo not given),95% (active)
11,CN(C)c1ccc(Sc2ccc3nc(N)nc(N)c3c2)cc1,18% (inactive)
12,Cc1ccc(S(=O)(=O)Oc2cc(Cl)c(Cl)cc2Cl)cc1,12% (inactive)
13,Cc1cc(I)ccc1N,91% (active)
14,CC(Br)C(=O)c1ccc2cc(Br)c3ccccc3c2c1 (stereo not given),17% (inactive)
15,O=C(Nc1ccccc1)OCCc1ccc(Cl)c(Cl)c1,47% (inactive)
16,CC1(Cl)CC(O)C2(CC1Br)C1(C)OC1C1OC1(Br)C2(C)C (stereo not given),98% (active)
17,Cc1cc(O)cc(O)c1N=Nc1ccc([N+](=O)[O-])cc1,47% (inactive)
18,CC1=NN(c2cccc(Cl)c2)C(=O)C1,50% (inactive)
19,C(CCSC1=NCCN1)CSC1=NCCN1 (tested in a mixture with another compound),99% (active)
20,CCCCCCCCCCC(=O)Cl,90% (active)
21,COC1C=COC2(C)Oc3c(C)c(O)c4c(c3C2=O)/C(=N/C2CCC(O)OC2C)C=C(NC(=O)/C(C)=C\C(=O)C2CC2C(O)C(C)C(O)C(C)C(OC(C)=O)C1C)C4=O (stereo not given),89% (active)
22,S=c1[nH]nc(Nc2ccc(Cl)cc2)s1,91% (active)
23,O=C1CSC(/C=C/c2ccccc2)N1c1ccc(-c2ccc(-n3c(-c4ccccc4)nc4ccccc4c3=O)cc2)cc1 (stereo not given),61% (inactive)
24,O=C1C=CC(=O)N1c1ccc2c(c1)Cc1cc(NC(=O)C(F)(F)F)ccc1-2,82% (active)
25,Oc1ccc2ccccc2c1C(c1ccc(Cl)cc1)c1c(O)ccc2ccccc12,88% (active)
26,C[CH2][Sn]([CH2]C)([O]C(=O)C(OC(C)=O)c1ccccc1)[O]C(=O)C(OC(C)=O)c1ccccc1 (stereo not given),94% (active)
27,Cc1ccc2ccc(O)cc2c1,32% (inactive)

# Test: NCI Yeast Anticancer Drug Screen. Data for the mlh1 rad18 strain (AID 175)
# Details: S. cerevisiae mlh1 rad18 strain growth inhibition; at 5.0 µM (retest, dose inferred, filed as 0.5); hits give high values
# Procedure, shortened: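 In this whole-cell yeast screen, a strain with altered DNA damage repair is challenged with compound, and its growth is measured against matched vehicle-treated controls.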
row,SMILES,growth inhibition
1,Cc1cccc2c(C(O)CBr)cc(-c3ccc(Cl)cc3)nc12 (stereo not given),1% (inactive)
2,CN(C)C[C@H]1CC[C@@H](CN(C)C)C1=O,7% (inactive)
3,CC1=C(SCCO)C(=O)c2ccccc2C1=O,-29% (inactive)
4,COC(=O)CCNc1c2ccccc2nc2cccc([N+](=O)[O-])c12,96% (active)
5,CC(/C=C/c1ccc2c(c1)OCO2)[N+](=O)[O-] (stereo not given),66% (inactive)
6,COC(=O)C1=C(C)NC(C)=C(C(=O)OCCCN2CCC(c3ccccc3)(c3ccccc3)CC2)C1c1cccc([N+](=O)[O-])c1 (stereo not given),74% (active)
7,CCOC(=O)c1cnc2c(C(F)(F)F)cccc2c1N=[N+]=[N-],1% (inactive)
8,O=[N+]([O-])c1cc2no[n+]([O-])c2cc1N1CCCCC1,51% (inactive)
9,COC(=O)c1ccc(NCC2=CC(=O)C=CC2=O)cc1O,0% (inactive)
10,CCCCCCCCNC(=O)C1=C(C)NC(C)=C(C(=O)NCCCCCCCC)C1,8% (inactive)
11,S=C(Nc1ccc(Cl)c(Cl)c1)SCc1ccc2c(c1)OCO2,90% (active)
12,O=S(=O)(CCCl)c1ccccc1Cl,-115% (inactive)
13,Nc1ccccc1CC(O)C(=O)O (stereo not given),0% (inactive)
14,CN(C)c1ccc(Sc2ccc3nc(N)nc(N)c3c2)cc1,34% (inactive)
15,CC(C)C1=CCC2C(=C1)CCC1C(C)(C(=O)O)CCCC21C (stereo not given) (tested in a mixture with another compound),40% (inactive)
16,Cc1ccc(S(=O)(=O)Oc2cc(Cl)c(Cl)cc2Cl)cc1,18% (inactive)
17,CSC(=S)Nc1cc(C)ccn1,50% (inactive)
18,CC(Br)C(=O)c1ccc2cc(Br)c3ccccc3c2c1 (stereo not given),9% (inactive)
19,O=C(Nc1ccccc1)OCCc1ccc(Cl)c(Cl)c1,1% (inactive)

row,SMILES,growth inhibition
1,O=Cc1cccc2ccc3ccccc3c12,-91% (inactive)
2,O=[N+]([O-])CC(SCc1ccccc1)c1ccc2c(c1)OCO2 (stereo not given),73% (active)
3,CC1(Cl)CC(O)C2(CC1Br)C1(C)OC1C1OC1(Br)C2(C)C (stereo not given),-13% (inactive)
4,Cc1cc(O)cc(O)c1N=Nc1ccc([N+](=O)[O-])cc1,48% (inactive)
5,CCCCCCCCCCCCCC[N+](C)(CC(=O)[O-])Cc1ccccc1 (stereo not given),1% (inactive)
6,CC1=NN(c2cccc(Cl)c2)C(=O)C1,73% (active)
7,CC(=O)OCc1ccc(O)c(C=O)c1,26% (inactive)
8,Cc1ccc2ccc3cccc4ccc1c2c34,-3% (inactive)
9,Cc1nc(-[n+]2nc(-c3ccncc3)nn2-c2ccccc2)sc1C,3% (inactive)
10,C(CCSC1=NCCN1)CSC1=NCCN1 (tested in a mixture with another compound),77% (active)
11,CCCCCCCCCCC(=O)Cl,100% (active)
12,COC1C=COC2(C)Oc3c(C)c(O)c4c(c3C2=O)/C(=N/C2CCC(O)OC2C)C=C(NC(=O)/C(C)=C\C(=O)C2CC2C(O)C(C)C(O)C(C)C(OC(C)=O)C1C)C4=O (stereo not given),-7% (inactive)
13,S=c1[nH]nc(Nc2ccc(Cl)cc2)s1,-149% (inactive)
14,O=C1CSC(/C=C/c2ccccc2)N1c1ccc(-c2ccc(-n3c(-c4ccccc4)nc4ccccc4c3=O)cc2)cc1 (stereo not given),-6% (inactive)
15,O=C1C=CC(=O)N1c1ccc2c(c1)Cc1cc(NC(=O)C(F)(F)F)ccc1-2,91% (active)
16,Brc1ccc(-c2cc3c(cc2C2SCCS2)OCO3)cc1,-8% (inactive)
17,Oc1ccc2ccccc2c1C(c1ccc(Cl)cc1)c1c(O)ccc2ccccc12,99% (active)
18,C[CH2][Sn]([CH2]C)([O]C(=O)C(OC(C)=O)c1ccccc1)[O]C(=O)C(OC(C)=O)c1ccccc1 (stereo not given),2% (inactive)
19,Cc1ccc2ccc(O)cc2c1,-33% (inactive)

# From PubChem BioAssay (NCI)
